The text below walks through data of ChEMBL document CHEMBL3988442, “University of Dundee, Small-Polar-MMV Screening Library” (2021).

Common to all, as to set-up: scale not given: direction of the effect not stated beside the values
Assay [1] has as its target Protein translocase subunit SecA (Escherichia coli (strain K12)) (UniProt P10408). Kind of assay: Assay to Identify E. coli SecA ATPase Inhibitors. In kind it is functional. To be noted: 30 µM.
Assay [2] has as its target T1, Ubiquitin-activating enzyme e1, putative (Leishmania donovani (strain BPK282A1)) (UniProt E9BSI1).
T1 sequence (whole entry): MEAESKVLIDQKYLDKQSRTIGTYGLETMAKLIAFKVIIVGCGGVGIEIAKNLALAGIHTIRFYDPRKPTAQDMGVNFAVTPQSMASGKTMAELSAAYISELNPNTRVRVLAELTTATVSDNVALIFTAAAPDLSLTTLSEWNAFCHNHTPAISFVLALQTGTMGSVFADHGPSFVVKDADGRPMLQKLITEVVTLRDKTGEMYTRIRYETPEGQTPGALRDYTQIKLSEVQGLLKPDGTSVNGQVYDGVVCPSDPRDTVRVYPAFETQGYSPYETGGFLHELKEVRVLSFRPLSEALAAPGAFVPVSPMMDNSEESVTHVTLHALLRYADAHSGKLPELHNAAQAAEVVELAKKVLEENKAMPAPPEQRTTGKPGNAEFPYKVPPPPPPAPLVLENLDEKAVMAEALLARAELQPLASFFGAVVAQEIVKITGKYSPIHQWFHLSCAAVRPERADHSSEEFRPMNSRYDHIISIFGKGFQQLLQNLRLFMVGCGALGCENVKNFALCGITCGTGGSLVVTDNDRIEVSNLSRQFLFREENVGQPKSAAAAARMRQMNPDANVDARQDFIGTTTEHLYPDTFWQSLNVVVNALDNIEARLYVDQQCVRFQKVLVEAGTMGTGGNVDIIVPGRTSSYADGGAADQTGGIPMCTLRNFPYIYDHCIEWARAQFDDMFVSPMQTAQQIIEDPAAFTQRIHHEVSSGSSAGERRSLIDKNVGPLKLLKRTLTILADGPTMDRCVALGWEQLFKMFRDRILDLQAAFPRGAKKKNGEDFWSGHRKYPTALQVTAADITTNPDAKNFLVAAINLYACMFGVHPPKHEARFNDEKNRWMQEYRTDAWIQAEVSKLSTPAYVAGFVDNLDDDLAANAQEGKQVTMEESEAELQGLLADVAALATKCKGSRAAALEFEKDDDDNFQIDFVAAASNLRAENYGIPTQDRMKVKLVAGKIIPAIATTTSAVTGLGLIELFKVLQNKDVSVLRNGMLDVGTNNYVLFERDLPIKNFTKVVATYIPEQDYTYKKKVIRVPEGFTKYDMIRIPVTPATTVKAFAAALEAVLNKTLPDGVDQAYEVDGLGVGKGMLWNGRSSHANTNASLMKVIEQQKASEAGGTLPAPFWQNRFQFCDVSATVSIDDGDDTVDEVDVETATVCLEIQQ
Kind of assay: Leishmania donovani Ubiquitin Activating Enzyme (LdE1). To be noted: 30 µM. Type of assay: functional.

Assay [3] deals with T2, Aspartate--tRNA(Asp/Asn) ligase (Mycobacterium tuberculosis (strain ATCC 25618 / H37Rv)) (UniProt P9WFW3).
T2 sequence (whole entry): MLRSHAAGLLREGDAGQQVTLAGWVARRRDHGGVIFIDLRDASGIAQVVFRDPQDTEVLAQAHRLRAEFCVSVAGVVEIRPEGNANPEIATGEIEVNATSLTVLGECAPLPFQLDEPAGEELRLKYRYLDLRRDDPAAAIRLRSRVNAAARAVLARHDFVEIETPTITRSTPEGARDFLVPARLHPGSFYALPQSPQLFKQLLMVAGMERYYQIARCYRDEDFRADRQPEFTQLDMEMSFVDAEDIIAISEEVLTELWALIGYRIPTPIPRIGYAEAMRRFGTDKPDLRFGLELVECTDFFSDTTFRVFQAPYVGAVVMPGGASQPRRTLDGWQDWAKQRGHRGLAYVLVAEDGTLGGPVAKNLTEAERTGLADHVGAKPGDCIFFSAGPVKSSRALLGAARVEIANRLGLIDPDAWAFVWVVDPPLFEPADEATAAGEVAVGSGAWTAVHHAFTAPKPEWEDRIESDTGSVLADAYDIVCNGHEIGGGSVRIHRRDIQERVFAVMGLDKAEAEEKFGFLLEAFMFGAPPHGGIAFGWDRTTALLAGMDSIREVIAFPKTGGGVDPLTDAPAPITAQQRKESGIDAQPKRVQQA
Nature of the assay: Assay for Asp RNA synthetase-1 from Mycobacterium tuberculosis. Type of assay: functional. As to conditions: 30 µM.

The target in assay [4] is AMP-activated protein kinase, AMPK (Homo sapiens) (UniProt P54646+O43741+P54619+Q9UGJ0+Q9Y478+Q13131+Q9UGI9). Nature of the assay: AMP-dependent Kinase enzyme assay. An in vitro enzyme assay that detects ADP turnover that is directly proportional to AMPK activity. This uses naive AMPK that is activated during the assay with MK-8722. In kind it is functional. As to conditions: 30 µM.

The target of assay [5] is Sialic acid-binding Ig-like lectin 9 (Homo sapiens) (UniProt Q9Y336). Kind of assay: Hs-Siglec9 ALPHAscreen SOP 20170721. To be noted: 10 µM. On the technique in general: Bead proximity is the source of the signal in Alpha formats.
The subject of assay [6] is Trypanosoma cruzi. Nature of the assay: Trypanosoma cruzi phosphomannomutase and mannose-1-phosphate guanylyltransferase assay. Type of assay: functional. To be noted: 10 µM.
In assay [7] the target is T3, Arginase-2, mitochondrial (Homo sapiens) (UniProt P78540).
T3 sequence (whole entry): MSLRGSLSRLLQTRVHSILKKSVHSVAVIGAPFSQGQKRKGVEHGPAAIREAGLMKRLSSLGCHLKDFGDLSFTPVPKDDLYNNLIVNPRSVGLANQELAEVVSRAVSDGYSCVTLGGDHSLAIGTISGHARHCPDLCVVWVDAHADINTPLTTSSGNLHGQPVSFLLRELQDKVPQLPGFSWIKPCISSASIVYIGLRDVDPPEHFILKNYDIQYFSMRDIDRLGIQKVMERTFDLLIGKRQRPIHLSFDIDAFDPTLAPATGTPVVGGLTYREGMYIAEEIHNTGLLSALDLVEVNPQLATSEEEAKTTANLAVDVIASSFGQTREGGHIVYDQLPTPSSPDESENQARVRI
Nature of the assay: in vitro enzyme assay to detect the production of urea directly proportional to the activity of Arginase II. Also: in the data most compounds retested in dose-response had high values. Type of assay: functional. To be noted: 33.3 µM.

For assay [8], the target named is T4, Proteasome subunit beta (Trypanosoma cruzi) (UniProt O96673).
T4 sequence (whole entry): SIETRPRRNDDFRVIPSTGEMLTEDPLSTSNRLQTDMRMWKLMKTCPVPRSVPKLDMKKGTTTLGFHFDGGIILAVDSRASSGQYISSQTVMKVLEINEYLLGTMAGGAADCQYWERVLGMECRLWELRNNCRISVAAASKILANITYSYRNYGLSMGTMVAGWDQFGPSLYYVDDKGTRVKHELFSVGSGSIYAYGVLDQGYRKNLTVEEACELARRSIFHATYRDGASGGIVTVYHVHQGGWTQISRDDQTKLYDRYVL
Nature of the assay: Trypanosoma cruzi proteasome chymotrypsin-like activity (TcProtChymo) assay. Also: in the data most compounds retested in dose-response had high values. Type of assay: functional. As to conditions: 9.37 µM.

The species named for assay [9] is Homo sapiens. Kind of assay: To identify inhibition of the IFN signalling (Jak-Stat) pathway via expression of an eGFP reporter gene under the control of an IFN-stimulated response element (ISRE) containing MxA promoter. Type of assay: functional. As to conditions: 30 µM. Background: Reporter assays use an easily measured gene product as a stand-in for the process of interest.

Assay [10] addresses Shiga toxin 2 (Escherichia coli O157:H7) (UniProt P09385+P09386). Kind of assay: E. coli 0.157:H7 Shiga Toxin SOP - stx2 screening assay. To be noted: 30 µM. Type of assay: functional.
Assay [11] concerns the target T5, Tyrosyl-tRNA synthetase, putative (Trypanosoma cruzi (strain CL Brener)) (UniProt Q4DSP6).
T5 sequence (whole entry): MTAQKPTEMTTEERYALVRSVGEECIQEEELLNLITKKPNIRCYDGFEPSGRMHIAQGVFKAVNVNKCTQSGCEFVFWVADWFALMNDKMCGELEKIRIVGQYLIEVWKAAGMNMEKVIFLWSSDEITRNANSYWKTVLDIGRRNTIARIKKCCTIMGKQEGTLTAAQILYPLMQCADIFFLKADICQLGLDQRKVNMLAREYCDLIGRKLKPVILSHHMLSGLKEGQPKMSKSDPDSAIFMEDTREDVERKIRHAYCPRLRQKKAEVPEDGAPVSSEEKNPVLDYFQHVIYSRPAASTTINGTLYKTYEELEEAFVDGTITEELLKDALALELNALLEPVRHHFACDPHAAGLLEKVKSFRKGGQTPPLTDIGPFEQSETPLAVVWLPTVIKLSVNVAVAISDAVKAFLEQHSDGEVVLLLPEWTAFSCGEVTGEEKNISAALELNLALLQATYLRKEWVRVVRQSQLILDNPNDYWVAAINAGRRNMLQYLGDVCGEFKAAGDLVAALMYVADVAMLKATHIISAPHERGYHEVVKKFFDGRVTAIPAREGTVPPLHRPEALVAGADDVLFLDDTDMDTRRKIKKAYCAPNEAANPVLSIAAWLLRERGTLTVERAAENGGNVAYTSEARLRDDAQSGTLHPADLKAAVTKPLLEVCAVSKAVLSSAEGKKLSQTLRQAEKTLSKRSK
Kind of assay: Trypanosoma cruzi tyrosyl tRNA synthetase (TcYRS) _High Tyrosine SOP. Also: in the data most compounds retested in dose-response had high values. To be noted: 30 µM. In kind it is functional.

Assay [12] has as its target T5, Tyrosyl-tRNA synthetase, putative (Trypanosoma cruzi (strain CL Brener)). Kind of assay: Trypanosoma cruzi tyrosyl tRNA synthetase (TcYRS) SOP. To be noted: 30 µM. Type of assay: functional.
For assay [13], the target named is Chromo domain-containing protein 1 (Saccharomyces cerevisiae (strain ATCC 204508 / S288c) (Baker's yeast)) (UniProt P32657). Nature of the assay: ScCHD-1 Enzyme Inhibition Assay. Also: in the data most compounds retested in dose-response had high values. Type of assay: functional. As to conditions: 30 µM.

For some assays here: Results with a measured potency or affinity are listed apart.

Chain of Protein translocase subunit SecA (Escherichia coli (strain K12)) (P10408 whole entry): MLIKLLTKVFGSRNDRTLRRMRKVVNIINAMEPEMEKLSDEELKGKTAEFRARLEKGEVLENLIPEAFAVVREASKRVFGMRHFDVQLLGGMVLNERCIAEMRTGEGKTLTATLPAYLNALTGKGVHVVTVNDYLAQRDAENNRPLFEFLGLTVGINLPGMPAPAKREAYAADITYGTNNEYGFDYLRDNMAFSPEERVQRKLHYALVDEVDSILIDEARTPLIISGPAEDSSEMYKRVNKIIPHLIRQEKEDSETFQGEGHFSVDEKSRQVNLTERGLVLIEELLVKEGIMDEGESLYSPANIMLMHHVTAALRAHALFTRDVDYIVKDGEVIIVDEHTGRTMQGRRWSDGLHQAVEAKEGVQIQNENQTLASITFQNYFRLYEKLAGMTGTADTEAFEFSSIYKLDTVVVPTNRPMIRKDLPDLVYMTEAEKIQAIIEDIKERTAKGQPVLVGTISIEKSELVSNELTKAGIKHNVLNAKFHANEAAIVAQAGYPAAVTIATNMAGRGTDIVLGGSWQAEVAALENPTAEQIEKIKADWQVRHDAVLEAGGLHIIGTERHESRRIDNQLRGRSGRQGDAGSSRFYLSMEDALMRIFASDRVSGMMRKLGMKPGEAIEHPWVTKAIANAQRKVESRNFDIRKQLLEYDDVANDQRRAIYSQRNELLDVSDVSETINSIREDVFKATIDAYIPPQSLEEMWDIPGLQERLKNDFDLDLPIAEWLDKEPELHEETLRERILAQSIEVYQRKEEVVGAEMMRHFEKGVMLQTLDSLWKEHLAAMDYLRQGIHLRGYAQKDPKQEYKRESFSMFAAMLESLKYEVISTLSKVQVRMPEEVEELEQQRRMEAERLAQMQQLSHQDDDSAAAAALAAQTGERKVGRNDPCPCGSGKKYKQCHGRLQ
Chain of Sialic acid-binding Ig-like lectin 9 (Homo sapiens) (Q9Y336 whole entry): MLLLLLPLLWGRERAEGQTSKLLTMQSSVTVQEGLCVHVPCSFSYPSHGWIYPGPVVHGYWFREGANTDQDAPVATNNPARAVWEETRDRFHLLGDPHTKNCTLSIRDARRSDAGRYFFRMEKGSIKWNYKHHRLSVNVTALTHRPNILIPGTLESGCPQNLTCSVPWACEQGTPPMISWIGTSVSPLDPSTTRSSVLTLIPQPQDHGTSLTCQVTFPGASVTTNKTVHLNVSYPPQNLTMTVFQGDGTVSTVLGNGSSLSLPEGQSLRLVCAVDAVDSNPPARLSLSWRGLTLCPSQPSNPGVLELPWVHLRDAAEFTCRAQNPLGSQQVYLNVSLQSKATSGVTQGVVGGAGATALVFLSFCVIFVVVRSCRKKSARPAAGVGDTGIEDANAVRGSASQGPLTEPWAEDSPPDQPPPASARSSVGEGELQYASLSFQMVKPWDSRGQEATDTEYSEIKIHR
Chain of Chromo domain-containing protein 1 (Saccharomyces cerevisiae (strain ATCC 204508 / S288c) (Baker's yeast)) (P32657 whole entry, the tested form may be a part): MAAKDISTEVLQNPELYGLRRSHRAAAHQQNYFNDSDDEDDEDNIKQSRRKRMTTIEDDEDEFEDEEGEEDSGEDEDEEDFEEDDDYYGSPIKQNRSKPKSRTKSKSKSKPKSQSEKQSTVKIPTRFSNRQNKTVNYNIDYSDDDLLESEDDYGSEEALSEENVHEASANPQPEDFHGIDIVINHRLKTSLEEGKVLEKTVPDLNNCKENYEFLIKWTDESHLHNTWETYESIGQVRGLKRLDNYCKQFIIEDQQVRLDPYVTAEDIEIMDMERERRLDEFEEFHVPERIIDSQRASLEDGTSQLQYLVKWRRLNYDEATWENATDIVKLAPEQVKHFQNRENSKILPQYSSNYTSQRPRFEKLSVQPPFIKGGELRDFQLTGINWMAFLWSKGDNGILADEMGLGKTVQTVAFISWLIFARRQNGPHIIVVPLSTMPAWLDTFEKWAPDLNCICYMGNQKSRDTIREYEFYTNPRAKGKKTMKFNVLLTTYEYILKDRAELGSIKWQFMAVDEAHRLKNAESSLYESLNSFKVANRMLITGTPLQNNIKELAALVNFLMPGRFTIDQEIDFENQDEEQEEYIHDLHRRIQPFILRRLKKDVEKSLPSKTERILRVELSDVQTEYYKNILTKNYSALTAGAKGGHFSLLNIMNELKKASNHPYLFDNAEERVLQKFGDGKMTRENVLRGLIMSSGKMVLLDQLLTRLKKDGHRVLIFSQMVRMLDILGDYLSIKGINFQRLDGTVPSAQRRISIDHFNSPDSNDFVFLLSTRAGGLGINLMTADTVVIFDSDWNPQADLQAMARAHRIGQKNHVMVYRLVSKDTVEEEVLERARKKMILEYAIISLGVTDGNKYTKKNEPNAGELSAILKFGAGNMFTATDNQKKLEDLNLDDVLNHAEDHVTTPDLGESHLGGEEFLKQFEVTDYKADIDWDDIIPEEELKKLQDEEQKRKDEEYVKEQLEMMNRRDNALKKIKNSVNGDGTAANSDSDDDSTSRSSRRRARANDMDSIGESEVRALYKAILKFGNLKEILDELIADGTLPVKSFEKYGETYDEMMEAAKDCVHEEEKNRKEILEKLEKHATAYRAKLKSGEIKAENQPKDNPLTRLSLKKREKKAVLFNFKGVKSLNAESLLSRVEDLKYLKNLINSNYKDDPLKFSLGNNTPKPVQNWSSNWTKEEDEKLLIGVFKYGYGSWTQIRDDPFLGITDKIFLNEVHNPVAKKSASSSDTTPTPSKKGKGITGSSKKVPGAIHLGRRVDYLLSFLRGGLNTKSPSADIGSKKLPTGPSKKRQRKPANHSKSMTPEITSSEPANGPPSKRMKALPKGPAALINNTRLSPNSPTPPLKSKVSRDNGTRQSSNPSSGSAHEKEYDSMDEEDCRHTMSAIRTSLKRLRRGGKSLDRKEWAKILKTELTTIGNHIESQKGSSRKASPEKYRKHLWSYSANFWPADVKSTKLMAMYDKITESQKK

For the molecule `O=C(NC[C@]12COC[C@H]1CN(Cc1ccncc1)C2)c1ccco1`, the Percent Effect is -2.11% in [1]; 13.3% in assay [2]; -0.368% in assay [3]; 7.09% in [4]; 2.99% in [5]; -2.17% in [6]. The Percent Effect was 4.43% in [7]; 12.8% in assay [8]; 7.74% in [9]; -4.6% in assay [10]; 10.6% in assay [11]; 21.8% in assay [12]. For the same molecule, the Percent Effect in assay [13] was -2.5%.
`Fc1cnc(N2CCO[C@H]3CN(CC4CCC4)C[C@H]32)nc1`: the Percent Effect is -5.78% in assay [1]; 16% in [2]; -2.5% in assay [3]; -5.38% in assay [4]; 0.543% in assay [5]; 1.93% in [6]. The Percent Effect in assay [7] was -59.3%; in assay [8], 14.5%; in assay [9], 5.62%; in [10] it was -17.2%; in [11] it was -4.17%; in [12], 17.5%. The Percent Effect in [13] was -17.8%.
As to `O=C(CN1CCN(C(=O)Cc2ccc3c(c2)OCCO3)CC1)NC1CC1`, the Percent Effect was -0.996% in assay [1]; 18.2% in assay [2]; 3.1% in assay [3]; 0.741% in [4]; 0.674% in assay [5]; 2.06% in [6]. For the same molecule, the Percent Effect is -2.13% in [7]; 11.8% in [8]; -0.0292% in assay [9]; -19.4% in [10]; 6.8% in assay [11]; 12.2% in assay [12]. In [13], the Percent Effect is -6.48%.
As for `c1cc(NC2CC3(CCN(Cc4cc[nH]n4)C3)C2)ncn1` (stereo not given), the Percent Effect was -3.9% in assay [1]; -4.05% in [2]; -4.78% in assay [3]; 5.87% in assay [4]; 0.0436% in [5]; 5.73% in [6]. Also, the Percent Effect in [7] was -3.02%; in assay [8] it was 2.18%; in assay [9], -4.19%; in [10], 0.0104%; in assay [11] it was 2.15%; in assay [12], 3.9%. Also, the Percent Effect in [13] is -8.87%.
Consider `c1ccc(CO[C@H]2CO[C@@]3(CCN(Cc4ccoc4)C3)C2)nc1`, for which the Percent Effect in assay [1] is -1.82%; in assay [2], 14.7%; in [3], 2.15%; in assay [4], 3.34%; in [5], 5.22%; in [6], -1.38%. Moreover, the Percent Effect in assay [7] was -7.57%; in [8], 10.2%; in [9], -27.8%; in [10], -30.9%; in [11], -1.06%; in assay [12], 12.8%. For the same molecule, in [13], the Percent Effect is -9.15%.
